# The whole screen tested about 330,000 compounds, of which about 4,900 (1.5%) were called active. The full list was thinned out, with actives kept by preference. A number with no mark means an inactive call.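 The calls were made as follows: active = inhibition above the mean inhibition across the screen plus 3 SD (cut at about 25% in these data); inactive = the rest.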
# Target: Platelet-activating factor acetylhydrolase (Homo sapiens) (UniProt Q13093)
# Test: inhibition of plasma PAF acetylhydrolase – biochemical, fluorescence polarization, human, primary screen (AID 463082);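 also: inhibitors block binding of the rhodamine activity-based probe so polarization drops; 0% = enzyme with DMSO and 100% = wells lacking pPAFAH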
# Details: recombinant pPAFAH, FP-rhodamine probe fluorescence polarization; at 3.39 µM; stronger effect = higher value
# Sequence of Platelet-activating factor acetylhydrolase (Homo sapiens) (Q13093 whole entry, looked up): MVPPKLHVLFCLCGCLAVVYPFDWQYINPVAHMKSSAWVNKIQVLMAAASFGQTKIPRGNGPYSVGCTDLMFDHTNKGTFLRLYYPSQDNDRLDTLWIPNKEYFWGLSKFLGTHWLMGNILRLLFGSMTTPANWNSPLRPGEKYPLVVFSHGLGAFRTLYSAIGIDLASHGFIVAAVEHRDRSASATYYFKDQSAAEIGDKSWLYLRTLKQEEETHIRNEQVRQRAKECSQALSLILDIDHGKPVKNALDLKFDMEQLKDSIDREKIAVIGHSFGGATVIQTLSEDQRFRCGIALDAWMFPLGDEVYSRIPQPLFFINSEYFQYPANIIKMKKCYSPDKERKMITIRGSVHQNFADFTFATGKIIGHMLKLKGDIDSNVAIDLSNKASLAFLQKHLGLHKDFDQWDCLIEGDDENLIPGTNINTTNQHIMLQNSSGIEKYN
row,Compound,inhibition
1,COc1ccc(CC(=O)Nc2nc(-c3ccc(F)c(F)c3)cs2)cc1OC,-1.93%
2,COc1cc(CN2CCC(C(N)=O)CC2)ccc1OCc1ccccc1,0.32%
3,Cc1cc(NC(=O)C(C)N2C(=O)c3ccccc3S2(=O)=O)no1 (stereo not drawn),5.49%
4,O=C(Nc1nnc(SCc2ccccc2Cl)s1)c1cccc([N+](=O)[O-])c1,22.8%
5,O=C(CCc1nnc2ccc(NCc3ccco3)nn12)Nc1cc(F)ccc1F,32.9% (active)
6,O=C(c1n[nH]c2c1CCC2)N1CCCC(Nc2cccc(F)c2)C1 (stereo not drawn),-0.4%
7,COc1cccc(NS(=O)(=O)c2ccc3[nH]cc(C(=O)NCCCOC(C)C)c(=O)c3c2)c1,29% (active)
8,Cc1cc(SCc2c(F)cccc2Cl)nc(=O)[nH]1,1.8%
9,CC1(N2CCOCC2)CC2(O)C(=[N+]1[O-])CCc1nonc12 (stereo not drawn),11.9%
10,CC(=O)Nc1cccc(/C(C)=N/NC(=O)c2c(-c3ccccc3Cl)noc2C)c1,5.03%
11,CCCc1cc(=O)[nH]c(SCC(=O)N2C(C)CCCC2C)n1 (stereo not drawn),8.03%
12,Oc1c(Cl)cc(Cl)c(Cl)c1Cc1c(O)c(Cl)cc(Cl)c1Cl,68.2% (active)
13,Cc1ccc(C(=O)NCC(=O)OCC(=O)NC2CCCCCCC2)cc1,9.66%
14,CN(CC(=O)NC1CCCCC1)S(=O)(=O)c1cccc2cccnc12,14.6%
15,O=c1[nH]cnc2c1c(-c1ccccc1)cn2-c1ccc(F)cc1,29.6% (active)
16,CC(=O)Oc1cccc(N2C(=O)CC(Nc3ccc(N4CCOCC4)cc3)C2=O)c1 (stereo not drawn),25.3% (active)
17,Cc1cc(/C=C(/C#N)C(=O)Nc2ccc(Cl)cc2)c(C)n1-c1cccnc1,0.95%
18,COC(=O)c1ccc(CNC(=O)c2ccc3oc(C(C)C)nc3c2)cc1,-0.67%
19,COc1ccc(NC(=O)c2cc(-c3ccc(C)o3)nc3ccccc23)cc1,11.4%
20,CCCC(C)C(=O)NCc1ccncc1 (stereo not drawn),-2.95%
21,Cc1noc(C)c1C(=O)OC(C)C(=O)Nc1ccc2c(c1)OCO2 (stereo not drawn),1.18%
22,Cc1cc(-c2csc(N)n2)c(C)n1Cc1ccccc1,12.4%
23,CC(=O)Nc1ccccc1OC(=O)N1CCOCC1,-0.96%
